Data: PubChem BioAssay AID1987 (The Scripps Research Institute Molecular Screening Center, 2009)
About 560 (0.17%) of roughly 320,000 compounds were called active. Shown is part of a subset that was picked to be rich in actives. A number with no mark means an inactive call.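 Rule for the calls: active = inhibition above the campaign's mean inhibition across all tested compounds plus 3 SD (cut at about 9.5% in these data); inactive = the rest.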

These compounds were tested against Serine/threonine-protein phosphatase 5 (Homo sapiens) (UniProt P53041) (assay: inhibition of human PP5 catalytic activity – biochemical, fluorescence, primary screen (AID 1987;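 note: 0% = DMSO only and 100% = 100 µM cantharidin control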)). Conditions: purified PP5c, OMFP substrate fluorescence; at 6.7 µM; active compounds read high.
Serine/threonine-protein phosphatase 5 (Homo sapiens), sequence (P53041 whole entry, looked up): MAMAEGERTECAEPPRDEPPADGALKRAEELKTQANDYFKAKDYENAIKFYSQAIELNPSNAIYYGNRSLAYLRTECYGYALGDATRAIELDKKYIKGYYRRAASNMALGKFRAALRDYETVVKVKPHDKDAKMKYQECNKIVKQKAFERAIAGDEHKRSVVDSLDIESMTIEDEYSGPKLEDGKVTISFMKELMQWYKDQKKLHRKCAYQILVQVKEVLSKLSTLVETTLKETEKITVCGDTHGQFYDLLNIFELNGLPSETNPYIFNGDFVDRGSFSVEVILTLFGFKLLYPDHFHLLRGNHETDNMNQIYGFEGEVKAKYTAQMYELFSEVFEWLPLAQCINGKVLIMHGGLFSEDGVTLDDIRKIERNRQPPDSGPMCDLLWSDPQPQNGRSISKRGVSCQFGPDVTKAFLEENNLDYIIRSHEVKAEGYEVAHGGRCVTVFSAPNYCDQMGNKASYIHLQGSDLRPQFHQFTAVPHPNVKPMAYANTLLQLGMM

Row | Structure (SMILES) | inhibition
1 | C[N+]12CN3CN(CN(C3)C1)C2 | -1.24%
2 | CCOP(=O)(OCC)C(NC(=O)NC)C(N)=O (stereo not given) | -0.58%
3 | CC(c1ccccc1)(c1ccccc1)c1ccncc1 | -0.19%
4 | O=C(O)c1ccccc1NC(=O)C1C2CCC(O2)C1C(=O)O (stereo not given) | 41.3% (active)
5 | Cc1cc(C)cc(NC(=S)NC2CC3CCCC(C2)N3Cc2cccs2)c1 (stereo not given) | 4.69%
